PubChem BioAssay AID602281 (The Scripps Research Institute Molecular Screening Center, 2012)
The whole screen tested about 360,000 compounds, of which about 2,900 (0.81%) were called active. What follows is part of a selection rich in actives, with near analogues and random picks from the rest. A number with no mark means an inactive call.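 The calls were made as follows: active = inhibition above the mean inhibition across every tested compound plus 3 SD (cut at about 22% in these data); inactive = the rest.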

What follows are molecules tested against Perilipin-5 (Homo sapiens) + 1-acylglycerol-3-phosphate O-acyltransferase ABHD5 (Homo sapiens) (UniProt Q00G26+Q8WTS1) (assay: ABHD5-PLIN5 interaction inhibitors, primary screen, cell lysate, split luciferase complementation, luminescence (AID 602281;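 also: 0% = DMSO only wells and the 100% control is not disclosed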)). Conditions: Split G. princeps luciferase complementation, 4 h, at 4 µM, active compounds read high.
Chain of Perilipin-5 (Homo sapiens) + 1-acylglycerol-3-phosphate O-acyltransferase ABHD5 (Homo sapiens) (Q00G26 whole entry, looked up): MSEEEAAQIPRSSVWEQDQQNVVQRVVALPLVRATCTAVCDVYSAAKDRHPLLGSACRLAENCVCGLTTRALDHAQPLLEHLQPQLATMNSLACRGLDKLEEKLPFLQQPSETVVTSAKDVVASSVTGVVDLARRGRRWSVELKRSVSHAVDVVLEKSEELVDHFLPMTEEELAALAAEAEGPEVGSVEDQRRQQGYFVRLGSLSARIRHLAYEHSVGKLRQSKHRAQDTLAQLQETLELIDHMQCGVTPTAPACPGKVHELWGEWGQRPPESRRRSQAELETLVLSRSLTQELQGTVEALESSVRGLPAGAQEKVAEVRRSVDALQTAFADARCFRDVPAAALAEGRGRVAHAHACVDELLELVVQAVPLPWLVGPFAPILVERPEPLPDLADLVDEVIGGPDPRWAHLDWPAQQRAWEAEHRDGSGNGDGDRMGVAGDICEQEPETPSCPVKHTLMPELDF
Chain of Perilipin-5 (Homo sapiens) + 1-acylglycerol-3-phosphate O-acyltransferase ABHD5 (Homo sapiens) (Q8WTS1 whole entry, looked up): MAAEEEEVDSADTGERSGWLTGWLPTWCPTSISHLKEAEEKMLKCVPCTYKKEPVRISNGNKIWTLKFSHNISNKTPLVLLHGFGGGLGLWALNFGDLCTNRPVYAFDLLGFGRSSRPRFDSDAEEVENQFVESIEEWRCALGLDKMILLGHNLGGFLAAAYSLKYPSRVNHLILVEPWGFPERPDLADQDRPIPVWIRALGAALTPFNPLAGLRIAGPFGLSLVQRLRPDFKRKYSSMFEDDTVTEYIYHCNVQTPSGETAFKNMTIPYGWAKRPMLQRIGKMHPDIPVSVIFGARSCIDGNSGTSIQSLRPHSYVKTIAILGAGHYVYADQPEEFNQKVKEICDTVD

Q: `CN(C)CC1Oc2ccccc2OC1(O)c1ccccc1` (stereo not given) was tested. Which inhibition did it give?
A: 46.5% (active)

Q: How did the inhibition turn out when `Cc1ccc(-c2cc(C(=O)N3CCC4(CC3)OCCO4)no2)cc1` was run?
A: -2.79%

Q: Which inhibition does the source give for `CCOC(=O)[C@]12Cc3ccccc3[C@H]1N(C1CCCCC1)C(=O)c1cc(OC)ccc12` here?
A: 39.6% (active)

Q: For `O=c1[nH]c(=O)n(CCc2ccc(F)cc2)c(O)c1/C=N/N1CCCCC1`, which inhibition is on record?
A: -2.89%

Q: `C=CCN1C(=O)NC(=O)/C(=C/c2ccc(OCC(=O)Nc3ccc(C)cc3)cc2)C1=O` was tested. Which inhibition did it give?
A: 15.7%

Q: For `COc1ccccc1N1CCN(C(CNC(=O)Oc2ccccc2)c2cccnc2)CC1` (stereo not given), which inhibition is on record?
A: 0.85%

Q: With `Cc1ccc(S(=O)(=O)N(C)c2ccc(C(=O)NCC3(N(C)C)CCCCC3)cc2)cc1` as the molecule, how does the inhibition read?
A: 0.68%

Q: Which inhibition does the source give for `CCOC(=O)CNC(=O)N1Cc2cc(N3CCCCC3)ccc2-n2nncc2C1` here?
A: 5.92%

Q: With `C=CCN1C(=O)C2(C(C(=O)OCC)=C(N)Oc3c2c(=O)oc2ccccc32)c2ccccc21` (stereo not given) as the molecule, how does the inhibition read?
A: -7.25%

Q: `CCc1cccc2c(C#N)cn(CC(=O)N3CCOCC3)c12` was tested. Which inhibition did it give?
A: 1.5%

Q: For `N#Cc1ccc(Cn2cc(C(=O)c3ccco3)c3ccccc32)cc1`, which inhibition is on record?
A: 5.75%

Q: With `Cc1ccc(N2C(=O)NC(=O)C(CCc3ccncc3)(Cc3cccc(Cl)c3Cl)C2=O)cc1` (stereo not given) as the molecule, how does the inhibition read?
A: -2.62%

Q: How did the inhibition turn out when `Cc1cccc(N2C(=O)NC(=O)/C(=C\c3cnn(-c4ccccc4)c3)C2=O)c1` was run?
A: 55.1% (active)

Q: With `COc1ccc(N=Cc2c(O)n(C)c(=O)[nH]c2=O)cc1` as the molecule, how does the inhibition read?
A: -7.01%

Q: How did the inhibition turn out when `O=C(COC(=O)c1ccccc1)Nc1ccc(Cl)cc1C(=O)c1ccccc1` was run?
A: 7.59%

Q: With `COc1ccc(CN2C(=O)NC(=O)/C(=C\c3ccc(OC)c(OC)c3OC)C2=O)cc1` as the molecule, how does the inhibition read?
A: 23.3% (active)

Q: With `Cc1ccc(Cn2c(C)c3cnn(CC(=O)N4CCC5(CC4)OCCO5)c(=O)c3c2C)cc1` as the molecule, how does the inhibition read?
A: 9.7%

Q: For `CC(C)N(CC#CCC1(O)c2ccccc2-c2ccccc21)C(C)C`, which inhibition is on record?
A: 3.81%

Q: For `CCN1CC2C3CCC(C)(O3)C2C1` (stereo not given), which inhibition is on record?
A: 4.06%

Q: Which inhibition does the source give for `CCC(=O)CC(c1ccc([N+](=O)[O-])cc1)c1c(O)c2ccccc2oc1=O` (stereo not given) here?
A: 5.29%

Q: With `CCOC(=O)[C@]12Cc3cc(OC)ccc3[C@H]1N(C(C)C)C(=O)c1ccccc12` as the molecule, how does the inhibition read?
A: 14.9%

Q: How did the inhibition turn out when `CC1CCC(N(C)C2CCN(C)CC2)CC1` (stereo not given) was run?
A: -5.21%

Q: Which inhibition does the source give for `O=c1[nH]c(=O)n(-c2ccc(F)cc2)c(O)c1C=NCCN1CCCCC1` here?
A: -4.1%

Q: Which inhibition does the source give for `CCc1nnc(NS(=O)(=O)c2ccc(N=Cc3c(O)n(-c4ccccc4)c(=O)[nH]c3=O)cc2)s1` here?
A: 24.9% (active)

Q: Which inhibition does the source give for `Cc1ccc(C)c(NC2=NCCCS2)c1` here?
A: 7.47%
